# Screening data from PubChem.
# Sampled rows, rich in hits. Any-hit rate of the full collection: about 3.7%.
# tim23-1 inh = tim23-1 yeast growth inhibition; S. cerevisiae tim23-1 growth, BacTiter-Glo luminescence, 24 h; inhibition, % at 20 µM; 330,000 tested, 1.3% active;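 active = growth inhibition of the mutant yeast at or above 50%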;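 note: temperature-sensitive mutant grown at 25 °C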
# TIM10 inh = TIM10 yeast growth inhibition; S. cerevisiae TIM10 strain growth, BacTiter-Glo luminescence, 24 h; inhibition, % at 10 µM; 330,000 tested, 1.4% active; AID 463195;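 active = inhibition of 40% or more at the single tested concentration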;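 note: wild-type TIM10 isogenic control strain grown at permissive 25 °C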
# Rce1 inh = inhibitors of yeast Ras-converting enzyme; Q03530; yeast membranes, quenched prenylated peptide cleavage fluorescence; calls only; 290,000 tested, 0.27% active; AID 2563;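 active = fall in fluorescence gain of 50% or more versus controls, with final raw signal at or below 3038400; inconclusive = same 50% fall but final raw signal above 3038400; inactive = fall in fluorescence gain under 50%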
# Target sequence (Q03530 whole entry, looked up): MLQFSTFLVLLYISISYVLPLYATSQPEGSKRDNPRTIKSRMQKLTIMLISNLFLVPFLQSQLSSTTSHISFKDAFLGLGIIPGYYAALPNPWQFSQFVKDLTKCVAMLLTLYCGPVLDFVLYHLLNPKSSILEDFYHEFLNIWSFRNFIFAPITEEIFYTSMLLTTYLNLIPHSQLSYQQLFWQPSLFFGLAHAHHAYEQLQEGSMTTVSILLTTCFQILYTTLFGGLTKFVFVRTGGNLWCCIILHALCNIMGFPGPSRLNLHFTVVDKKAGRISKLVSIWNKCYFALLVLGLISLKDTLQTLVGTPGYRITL
# PfHsp90 set2 = reduces growth (ATP signal) of yeast expressing P. falciparum Hsp90 | 310,000 tested, 0.32% active | AID 504621 | inhibition, % at 9.4 µM | S. cerevisiae expressing PfHsp90, BacTiter-Glo ATP, 48 h; yeast lacking PDR1 and PDR3 efflux regulators;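 active = every replicate shows inhibition above about 80%, whatever the replicate mean, limit read from the data; inconclusive = mean inhibition reaches the set limit but some replicate falls short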
# tim10-1 inh = inhibits growth of tim10-1 mutant yeast. inhibition, % at 20 µM. 330,000 tested, 2.2% active. S. cerevisiae tim10-1 ts strain growth, BacTiter-Glo, 24 h;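 active = inhibition of at least 40%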;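 note: mutant grown at 25 °C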
# Hits are given with their value; n = inactive; u = inconclusive; x = no result given; + = active, no number; ! = a repeat was not active.
SMILES,tim23-1 inh,TIM10 inh,Rce1 inh,PfHsp90 set2,tim10-1 inh
O=C(CCc1ccccc1)NC1(Cc2ccccc2)CCN(CCCc2ccccc2)C1=O (configuration not stated),n,n,x,n,n
COc1cccc(-c2c(C(=O)N/N=C/c3sccc3C)nnn2-c2nonc2N)c1,n,n,+,n,n
Cc1ccc(N2CC(C(=O)O)CC2=O)cc1 (configuration not stated),n,n,n,n,n
Cc1cccc(N(C(=O)c2ccc(CN3CCOCC3)o2)C(C(=O)NC(C)(C)C)c2ccc(F)cc2)c1 (configuration not stated),n,n,n,n,n
COc1ccc2nc(NNC(=O)C3COc4ccccc4O3)sc2c1 (configuration not stated),n,n,n,n,n
c1ccc(C2Nc3ccccc3-c3nc4ccccc4n32)nc1 (configuration not stated),n,n,n,n,n
Cc1ccccc1S(=O)(=O)c1cc(C#N)c(=O)[nH]c1N,n,n,+,n,n
O=C(NNC1=Nc2cc([N+](=O)[O-])ccc2OC1)c1ccccc1Cl,n,n,n,n,n
Cc1ccc(NC(=O)CCn2c(=O)c3cccn3c3ccccc32)cc1C,n,n,n,n,n
COc1cc(C(=O)OCC(=O)Nc2ccc(SC(F)F)cc2)cc(OC)c1OC,n,n,+,n,n
CN(C)/C=N/c1ncc(C(=O)OC(C)(C)C)s1,n,n,n,n,n
Cc1ccc(S(=O)(=O)N2CCN(C(=O)c3cc4c(C)nn(-c5ccccc5)c4s3)CC2)cc1,n,n,+,x,n
O=C(COC(=O)CCCSc1nc2ccccc2[nH]1)Nc1ccc(Cl)cc1,n,n,n,n,n
Cc1nnn(-c2nonc2N)c1C(=O)N/N=C/c1cccc2ccccc12,n,n,+,n,n
C=CCn1c(O)c(C2=c3ccccc3=NC2=O)c2ccccc21,n,n,n,110,n
Cc1ccsc1/C=N/NC(=O)c1nnn(-c2nonc2N)c1-c1ccccc1,n,n,n,n,n
CC1=NN(c2ccccc2)C(=O)/C1=C/N(C)C,n,n,n,n,n
O=C(/C=C/c1ccccc1Cl)c1ccccc(=O)c1O,x,x,n,96,x
COC(=O)c1ccc(-c2ccc(CNCC(O)c3ccccc3)o2)cc1 (configuration not stated),n,n,+,n,n
CCN(CC)CCCNC(=O)c1cc2c(-c3cccc(OC)c3)nn(C)c2s1,n,n,+,n,n
O=C(/C=C/c1ccc([N+](=O)[O-])cc1)c1ccccc(=O)c1O,x,x,x,123,x
Cc1ccc(C(=O)c2c3ccc(C(F)(F)F)cc3nn2CCC(N)=O)cc1,n,n,+,n,n
CSc1ccccc1NC(=O)CN(C)C(=O)C(C)SCc1nc2sc(C)c(C)c2c(=O)[nH]1 (configuration not stated),x,x,x,n,x
Cc1ccc2c(CN3CCN(Cc4ccc5c(c4)OCO5)CC3)cc(=O)oc2c1C,n,n,+!,n,n
Clc1nssc1=Nc1ccc(Br)cc1,x,x,n,105,x
SMILES,tim23-1 inh,TIM10 inh,Rce1 inh,PfHsp90 set2,tim10-1 inh
O=C(Cc1csc(NC(=O)c2ccc(F)cc2)n1)NO,n,n,n,n,n
Cc1ccc(-c2cc(-c3ccc(F)cc3)c(C#N)c(N)n2)o1,n,n,n,120.0,n
Cc1ccc(Nc2nc(N)c([N+](=O)[O-])c(N3CCCC(C)C3)n2)cc1C (configuration not stated),n,n,n,132,n
O=C1c2cccc3cccc(c23)C(=O)N1c1nccs1,n,n,n,x,n
O=C(Nc1nnc(SCc2ccc(F)cc2)s1)c1ccccn1,n,n,n,101,n
O=C(CSc1nnnn1C1CC1)Nc1ccc(S(=O)(=O)N2CCOCC2)cc1,n,n,x,n,n
CCC(=O)N1N=C(c2cccs2)CC1c1ccc(C)cc1 (configuration not stated),n,n,n,n,n
CC(=O)N(C1=C(Cl)C(=O)c2ccccc2C1=O)C1CCCCC1,n,n,n,109,n
CCOC(=O)C1C(C(=O)OC)=C(c2ccc(OC)cc2)c2ccc(OC)cc2N1S(=O)(=O)C(F)(F)F (configuration not stated),n,n,x,n,n
CCCCn1c(-c2sccc2C)n[nH]c1=S,n,n,+,n,n
CCCOc1ccc(-c2c(C(=O)N/N=C/c3cccs3)nnn2-c2nonc2N)cc1,n,n,+,n,n
CCCc1cc(=O)n2[nH]c(C)c(-c3ccccc3)c2n1,n,n,+,n,n
O=C(CN(C(=O)c1csnn1)c1cccc(Cl)c1)NCCc1ccccc1,n,n,n,n,n
CC(=O)c1ccn(S(=O)(=O)c2ccccc2)c1,n,n,n,n,n
